Each structure is given as a SMILES string. Where “and” joins values, the source holds several entries; their conditions need not be identical. Identical values can stand only once. Inconclusive results are not listed. Calls of active or inactive are those of the source. Unless noted, calls follow the shape of the dose curve; as a rule, active = well fitted curve in the direction sought with a large enough effect; inconclusive = small, poorly fitted or top-dose-only effect, or another doubt; inactive = no such curve, though single readings can be large; an effect the other way counts as inactive or inconclusive. Bounds are passed on as bounds.

A short description of test [1]: Cell Viability - MRC5 (AID 434; calls by dose curve;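 also: potency is read from the fitted curve at half-maximal effect; cells exposed to compound for 40 hours at 37 °C; potency reflects cytotoxicity seen as loss of intracellular ATP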). To be noted: MRC5 lung fibroblast viability, qHTS. The method, boiled down: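 Decrease in intracellular ATP, quantified by luciferase light output, reflects compound toxicity toward MRC5 cells exposed for 40 hr in complete culture medium. Concentration-response curves, scaled between DMSO and 100 uM tamoxifen, gave AC50 values.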
(In qHTS, concentration-response curves come from the screen itself.)

The nature of test [2]: Cell Viability - SK-N-SH (AID 435; calls by dose curve;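 also: potency is read from the fitted curve at half-maximal effect; compound exposure lasted 40 h at 37 °C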). The note with it: SK-N-SH neuroblastoma cell viability qHTS. The gist of the method:
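Human neuroblastoma line, 40 h exposure at 37 °C, ATP quantified via luciferase luminescence; DMSO and 100 uM tamoxifen define 0 and 100% inhibition for AC50 fitting.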

Test [3] is described as follows: Cellular Toxicity (caspase-3) HUV-EC-C (AID 656).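 Also: cells exposed to compound for 16 h.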 The note with it: HUV-EC-C cells, caspase-3 activation (apoptosis), vehicle = 0, 100 µM tamoxifen = 100%; series mostly up to 92.2 µM. The gist of the method:
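Concentration-dependent caspase 3/7 induction was assessed in HUV-EC-C cells exposed for 16 hours. Data scaled between DMSO and tamoxifen (100 uM) controls.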

Test [4] is described as follows: Cellular Toxicity (caspase-3) H-4-II-E (AID 663).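 Also: cells exposed to compound for 16 hr before readout.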 The note with it: H-4-II-E rat hepatoma; Potency: caspase-3 activation; series mostly up to 92.2 µM. The gist of the method:
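Caspase 3/7 activation measured in H-4-II-E cells in complete culture medium after 16 hr treatment at 37 °C, using luciferase-coupled substrate readout; AC50 values come from Hill-equation fits of normalized concentration-response data.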

Test [5] deals with Cytochrome P450 3A4 (Homo sapiens) (UniProt P08684). The test is described as follows: qHTS Assay for Inhibitors and Substrates of Cytochrome P450 3A4 (AID 884). Also: nearly all actives have a fitted effect of over 50% in size. Also: potency is read from the fitted curve at half-maximal effect. The note with it: recombinant CYP3A4, Luciferin-PPXE luminescence; series mostly up to 57.1 µM. The gist of the method: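 Luminescent readout of luciferin produced by CYP3A4 (20 nM) dealkylation of Luciferin-PPXE, 25 uM (its KM). NADPH-driven reaction ran 60 min at RT after 10 min compound preincubation; data scaled to 57 uM ketoconazole as 100% inhibition.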

The nature of test [6]: MultiTox-Fluor Cytotoxicity Assay - LYMP1-001 - Live Cells (AID 947).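 Also: 0% = DMSO only and full inhibition = tetraoctylammonium bromide control.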 To be noted: LYMP1-001 lymphoblastoid cells, live-cell protease fluorescence viability; series mostly up to 92.2 µM.
Test [7] in a line: Cell Viability - LYMP1-002 - Assay at 16 hr (AID 948).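 Also: 0% = DMSO alone and full effect = 92 µM tetraoctylammonium bromide.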 The note with it: LYMP1-002 lymphoblastoid cell viability; series mostly up to 92.2 µM. The gist of the method:
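In this qHTS, lymphoblastoid LYMP1-002 cells (human) receive compounds for 16 hr at 37 C. Viability is taken from CellTiter-Glo ATP luminescence, and AC50 derives from standard Hill fits.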

Test [8] can be described thus: Cell Viability - LYMP2-004 (AID 966).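 Also: cells exposed to compound for 24 h; plate controls were DMSO only for no effect and tetraoctylammonium bromide control for full effect; nearly all actives have a fitted effect of over 65% in size.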 To be noted: LYMP2-004 lymphoblastoid cell viability, qHTS; series mostly up to 92.2 µM. The method, boiled down: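 qHTS cytotoxicity: human lymphoblastoid line, 24 hr compound treatment, 37 C, complete medium. Viability read as cellular ATP via luciferase luminescence; tetraoctylammonium bromide served as positive control.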
A short description of test [9]: Cell Viability - LYMP2-019 (AID 973).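 Also: cells exposed to compound for 24 h at 37 °C; nearly all actives have a fitted effect of over 55% in size.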 Also: potency is read from the fitted curve at half-maximal effect. The note with it: LYMP2-019 lymphoblastoid cell line viability; series mostly up to 92.2 µM. The method, boiled down:
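Cytotoxicity is scored as a concentration-dependent drop in cellular ATP after cells (2500/well) receive compound for 24 hr at 37 C. Tetraoctylammonium bromide serves as positive control.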

The nature of test [10]: Cell Viability - LYMP2-007 (AID 979).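 Also: cells exposed to compound for 24 h before reading; nearly all actives have a fitted effect of over 60% in size.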 Also: potency is read from the fitted curve at half-maximal effect. The note with it: LYMP2-007 lymphoblastoid cell viability; series mostly up to 92.2 µM. The method, boiled down:
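Cells are seeded at 2500 per well and rested 5 hr. Compounds are then added over a concentration series for 24 hr at 37 C. CellTiter-Glo is added for 30 min at room temperature before luminescence reading.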

Test [11] can be described thus: Cell Viability - LYMP2-008 (AID 980). Also: nearly all actives have a fitted effect of over 60% in size. Also: potency is read from the fitted curve at half-maximal effect. The note with it: LYMP2-008 lymphoblastoid cell viability, qHTS; series mostly up to 92.2 µM. The gist of the method:
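Cells seeded at 2500/well and rested 5 hr at 37 C; compounds added over a concentration range and incubated 24 hr at 37 C; CellTiter-Glo added, 30 min at room temperature; luminescence read and AC50 fitted with Hill model.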

A short description of test [12]: Cell Viability - LYMP2-014 (AID 983).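 Also: cells exposed to compound for 24 h at 37 °C; plate controls were DMSO only for no effect and 92 µM tetraoctylammonium bromide for full effect; nearly all actives have a fitted effect of over 50% in size.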 The note with it: LYMP2-014 lymphoblastoid cells, viability qHTS; series mostly up to 92.2 µM. The method, boiled down:
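Cells are plated at 2500/well and left 5 hr at 37 C. Compounds are added across a concentration range and incubated 24 hr at 37 C in complete medium. CellTiter-Glo is added, and luminescence is read after 30 min at room temperature.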

Test [13] can be described thus: Cell Viability - LYMP2-018 (AID 985).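 Also: compound exposure lasted 24 hr at 37 °C; nearly all actives have a fitted effect of over 50% in size.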 Also: potency is read from the fitted curve at half-maximal effect. To be noted: LYMP2-018 lymphoblastoid cells, viability (qHTS); series mostly up to 92.2 µM. The gist of the method:
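Seed 2500 lymphoblastoid cells per well, incubate 5 hr at 37 C, add compound and incubate 24 hr at 37 C, add CellTiter-Glo, wait 30 min at room temperature, then read luminescence.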

A short description of test [14]: Cell Viability - LYMP2-020 (AID 986).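 Also: cells exposed to compound for 24 h at 37 °C; plate controls were DMSO only for no effect and tetraoctylammonium bromide at 92 µM for full effect; nearly all actives have a fitted effect of over 55% in size.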 To be noted: series mostly up to 92.2 µM. The gist of the method:
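Seed 2500 cells per well and incubate 5 hr at 37 C. Add compounds at a concentration series and incubate 24 hr at 37 C. Add CellTiter-Glo, wait 30 min at RT, read luminescence, and fit a Hill curve for AC50.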

The nature of test [15]: Cell Viability - LYMP2-022 (AID 987). Also: nearly all actives have a fitted effect of over 55% in size. Also: potency is read from the fitted curve at half-maximal effect. To be noted: LYMP2-022 lymphoblastoid cell viability; series mostly up to 92.2 µM. The gist of the method: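 Cells were seeded at 2500 per well, rested 5 hr at 37 C, and treated with titrated compounds for 24 hr at 37 C. Cellular ATP was then quantified by luciferase luminescence, and AC50 values were derived from Hill-modelled concentration-response curves.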

Test [16] can be described thus: Cell Viability - LYMP2-026 (AID 989).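 Also: cells exposed to compound for 24 h at 37 °C; % is scaled to controls: 0 for no effect and ±100 for the full control effect; nearly all actives have a fitted effect of over 50% in size.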 The note with it: LYMP2-026 lymphoblastoid cell viability, qHTS; series mostly up to 92.2 µM. The gist of the method: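 Cells are seeded at 2500 per well and held 5 hr at 37 C. Compounds are added in concentration series for 24 hr, then CellTiter-Glo reagent is applied and luminescence read.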
Test [17] is described as follows: qHTS assay for small molecule antagonists of retinoid X receptor alpha signaling (AID 588546).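 Also: cells stimulated with 9-cis-retinoic acid as agonist; % is scaled to controls: 0 for no effect and ±100 for the full control effect.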 To be noted: HEK293T RXRa-UAS-bla, beta-lactamase ratio, antagonist mode; measured here: W530 green channel, cytotoxicity proxy. The gist of the method:
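Beta-lactamase reporter inhibition, read as CCF4 fluorescence ratio (ex 405, em 460/530 nm) after 2 h at RT. HEK293T UAS-bla cells, 2500/well, were stimulated with 9-cis-RA at 500 or 100 nM final alongside test compound for 18 h at 37 C.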

Test [18] addresses Voltage-gated inwardly rectifying potassium channel KCNH2 (Homo sapiens) (UniProt Q12809). Description: qHTS Assay for Small Molecule Inhibitors of the Human hERG Channel Activity (AID 588834). Also: potency is read from the fitted curve at half-maximal effect. The note with it: U2OS BacMam hERG, FluxOR thallium flux fluorescence; series mostly up to 92.2 µM. The gist of the method: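 Homogeneous FluxOR thallium flux assay using hERG-expressing U2OS cells (BacMam). Compound treatment about 10 minutes preceded stimulation; reduced fluorescence taken as channel block.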

Test [19] in a line: Cellular Toxicity (caspase-3) Jurkat (AID 655).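 Also: cells exposed to compound for 16 h at 37 °C before reading.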 The note with it: Jurkat caspase-3 activation, luminescence; caspase-3 activation: at 92.2 µM (top of the series), DMSO = 0%, tamoxifen = 100%. The method, boiled down:
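qHTS in human Jurkat T-cell leukemia line: 16 hr compound treatment at 37 °C, caspase-3/7 activity measured by Caspase-Glo luminescence. AC50 derived from Hill equation.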

Test [20] is described as follows: Cell Viability - LYMP2-015 (AID 971).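 Also: cells exposed to compound for 24 h; nearly all actives have a fitted effect of over 55% in size.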 Also: potency is read from the fitted curve at half-maximal effect. The note with it: LYMP2-015 lymphoblastoid cell viability; series mostly up to 92.2 µM. The gist of the method:
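Cells are seeded at 2500 per well and incubated 5 hr at 37 C. Compounds are added across a concentration series for 24 hr at 37 C. CellTiter-Glo is added, and luminescence is read after 30 min at room temperature.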

Chain of Voltage-gated inwardly rectifying potassium channel KCNH2 (Homo sapiens) (Q12809 whole entry, looked up): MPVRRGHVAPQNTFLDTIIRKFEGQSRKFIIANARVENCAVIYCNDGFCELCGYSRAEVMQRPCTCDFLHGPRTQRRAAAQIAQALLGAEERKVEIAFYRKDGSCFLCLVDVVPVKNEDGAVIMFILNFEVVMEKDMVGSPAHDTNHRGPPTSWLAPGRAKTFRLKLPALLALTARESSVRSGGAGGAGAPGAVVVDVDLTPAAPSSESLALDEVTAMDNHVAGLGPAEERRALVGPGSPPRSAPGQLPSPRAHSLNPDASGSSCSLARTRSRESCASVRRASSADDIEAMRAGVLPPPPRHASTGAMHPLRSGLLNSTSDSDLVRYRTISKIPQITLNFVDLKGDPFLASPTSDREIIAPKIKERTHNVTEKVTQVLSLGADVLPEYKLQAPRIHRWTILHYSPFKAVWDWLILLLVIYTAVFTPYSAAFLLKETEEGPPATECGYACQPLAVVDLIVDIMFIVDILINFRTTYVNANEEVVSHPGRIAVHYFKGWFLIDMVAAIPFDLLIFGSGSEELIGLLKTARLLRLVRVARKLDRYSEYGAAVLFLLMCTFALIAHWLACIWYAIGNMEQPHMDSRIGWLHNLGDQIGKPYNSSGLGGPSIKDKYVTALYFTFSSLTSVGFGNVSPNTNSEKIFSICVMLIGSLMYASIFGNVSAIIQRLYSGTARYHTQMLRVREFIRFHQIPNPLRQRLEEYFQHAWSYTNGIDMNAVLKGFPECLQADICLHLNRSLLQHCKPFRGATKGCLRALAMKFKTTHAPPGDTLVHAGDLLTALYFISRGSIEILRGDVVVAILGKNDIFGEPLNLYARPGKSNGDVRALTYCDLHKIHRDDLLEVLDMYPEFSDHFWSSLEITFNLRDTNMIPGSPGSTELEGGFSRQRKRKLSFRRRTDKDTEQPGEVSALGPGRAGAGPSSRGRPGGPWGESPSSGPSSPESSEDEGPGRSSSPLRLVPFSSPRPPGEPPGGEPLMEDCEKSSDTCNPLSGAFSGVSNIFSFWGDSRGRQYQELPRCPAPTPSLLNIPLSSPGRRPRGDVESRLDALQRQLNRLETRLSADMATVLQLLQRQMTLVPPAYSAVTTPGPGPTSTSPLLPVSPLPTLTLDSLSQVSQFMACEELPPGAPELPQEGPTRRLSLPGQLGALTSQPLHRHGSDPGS
Chain of Cytochrome P450 3A4 (Homo sapiens) (P08684 whole entry, looked up): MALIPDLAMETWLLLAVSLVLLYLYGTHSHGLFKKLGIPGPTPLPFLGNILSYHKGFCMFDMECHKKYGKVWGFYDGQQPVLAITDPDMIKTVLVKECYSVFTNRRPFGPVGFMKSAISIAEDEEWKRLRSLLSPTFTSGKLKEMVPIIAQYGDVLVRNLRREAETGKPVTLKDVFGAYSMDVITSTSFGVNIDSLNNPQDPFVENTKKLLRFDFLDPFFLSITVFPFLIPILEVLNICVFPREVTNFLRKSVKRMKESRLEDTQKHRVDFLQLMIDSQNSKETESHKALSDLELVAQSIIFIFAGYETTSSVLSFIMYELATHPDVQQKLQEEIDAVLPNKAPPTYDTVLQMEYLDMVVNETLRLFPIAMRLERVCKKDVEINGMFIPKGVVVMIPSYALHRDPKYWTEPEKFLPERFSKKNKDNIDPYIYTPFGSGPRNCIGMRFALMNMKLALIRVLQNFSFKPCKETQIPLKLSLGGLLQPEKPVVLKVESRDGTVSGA

Consider `CCCCC(CC)COC(=O)c1ccc(C(=O)OCC(CC)CCCC)c(C(=O)OCC(CC)CCCC)c1` (centres undefined), for which the Potency in [1] and in [2] was > 92 µM (inactive) each time. The call in test [3], in [6] and in test [7] was inactive. Besides, the Potency entry in [4], in test [5], in test [8], in test [9], in [10] and in test [11] was “inactive” each time. Also, the Potency entry in test [12], in test [13], in [14], in test [15], in test [16] and in test [18] was “inactive” throughout. The max response in test [17] is -7.98%.
On to `Clc1ccccc1`, for which the Potency in test [1] and in [2] was > 92 µM (inactive) throughout. In addition, the caspase-3 activation in [19] is 1.44% (inactive). Also, the result in [3], in test [6] and in [7] was inactive. For the same compound, the Potency result in test [4], in test [5], in test [8], in test [20], in test [9] and in [10] was “inactive” each time. The Potency result in [11], in test [12], in test [13], in test [14], in test [15] and in [16] was “inactive” each time. For the same compound, the Potency entry in test [18] was “inactive”. Moreover, the max response in test [17] was -7.38%.
Turning to `c1ccc(N=NNc2ccccc2)cc1`, the Potency in test [1] is > 92 µM (inactive); in test [2] it was > 92 µM (inactive); in test [18], 39.8 µM (active). For the same compound, the caspase-3 activation in test [19] is 6.34% (inactive). In addition, the compound was classed as inactive in test [3] and in test [6]. Moreover, the Potency result in test [4], in [5], in test [8], in [20], in test [9] and in test [10] was “inactive” in each case. The Potency result in test [11], in test [12], in test [13], in test [14], in [15] and in test [16] was “inactive” each time. The max response in [17] is -2.24%.
As to `Cc1ccc(OP(=O)(Oc2ccc(C)cc2)Oc2ccc(C)cc2)cc1`, the Potency was > 92 µM (inactive) in [1], > 92 µM (inactive) in [2], 7.94 µM (active) in test [5] and 20 µM (active) in test [18]. For the same compound, the caspase-3 activation in [19] is 1.7% (inactive). Further, the outcome in test [3], in test [6] and in test [7] was inactive. In addition, the Potency result in [4], in test [8], in [20], in [9], in test [10] and in test [11] was “inactive” each time. The Potency result in test [12], in test [13], in [14], in [15] and in test [16] was “inactive” throughout. Besides, in [17], the max response was -10.5% and -16.2%.
For the compound `CN(C)c1ccc(N)cc1`, the Potency in test [2] is 41.7 µM (active); in [20] it was 50.1 µM (active); in [9], 50.1 µM (active); in test [10], 50.1 µM (active); in test [11], 50.1 µM (active); in [13] it was 63.1 µM (active). The figures for the Potency in test [15] and in [18] were 50.1 µM (active) and 35.5 µM (active), respectively. For the same compound, in test [19], the caspase-3 activation was -4.87% (inactive). For the same compound, the compound was called inactive in [3]. Further, the Potency result in test [4] was “inactive”. Besides, the max response in [17] was -13%.
Turning to `O=[N+]([O-])c1c(Cl)c(Cl)c(Cl)c(Cl)c1Cl`, the Potency in [1] and in test [2] was > 92 µM (inactive) in each case. Besides, in [19], the caspase-3 activation was 0.645% (inactive). The compound was called inactive in test [3], in test [6] and in test [7]. In addition, the Potency result in test [4], in test [5], in [8], in [20], in [9] and in test [10] was “inactive” throughout. The Potency entry in test [11], in test [12], in [13], in [14], in [15] and in test [16] was “inactive” each time. Also, the Potency result in test [18] was “inactive”. In test [17], the max response is -1.28%.
